Experimental data published in PubChem BioAssay (NCATS).
Values joined by “and” are separate entries in the source; they are usually repeats but may differ in a detail not shown here. Identical values can stand only once. Inconclusive results are not listed. Some structures have more than one record in an assay (separate samples or runs), and their calls can disagree. Active and inactive are the calls of the source. Calls come from the whole dose curve; as a rule, active = well fitted curve in the direction sought with a large enough effect; inconclusive = small, poorly fitted or top-dose-only effect, or another doubt; inactive = no such curve, though single readings can be large; an effect the other way counts as inactive or inconclusive.

How the values were obtained:
[1] = tested on: Es-2; test: Primary qHTS to identify gynecologic anti-cancer compounds using libraries of approved drugs and bioactive compounds (AID 1345084); conditions: Gynecologic cancer cell panel viability, ATPlite luminescence, 48 h; series mostly up to 57.5 µM; note: nearly all actives have a fitted effect of over 55% in size
Procedure, shortened: (§1)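 Cell viability after 48 h drug treatment, ATPlite luminescence readout; five doses.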

[2] = tested on: HeLa; test: as above; conditions: Gynecologic cancer cell panel viability, ATPlite luminescence, 48 h; series mostly up to 57.5 µM
Procedure, shortened: as §1

[3] = tested on: Hek293T; test: as above; conditions: Gynecologic cancer cell panel viability, ATPlite luminescence, 48 h, control line for the selectivity index; series mostly up to 57.5 µM
Procedure, shortened: as §1

[4] = tested on: JEG-3; test: as above; conditions: Gynecologic cancer cell panel viability, ATPlite luminescence, 48 h; series mostly up to 57.5 µM
Procedure, shortened: as §1

[5] = tested on: OV90; test: as above; conditions: Gynecologic cancer cell panel viability, ATPlite luminescence, 48 h; series mostly up to 57.5 µM
Procedure, shortened: as §1

[6] = tested on: PA-1; test: as above; conditions: Gynecologic cancer cell panel viability, ATPlite luminescence, 48 h; series mostly up to 57.5 µM
Procedure, shortened: as §1

[7] = tested on: SKOV3; test: as above; conditions: Gynecologic cancer cell panel viability, ATPlite luminescence, 48 h; series mostly up to 57.5 µM
Procedure, shortened: as §1

[8] = tested on: Tov-21-G; test: as above; conditions: Gynecologic cancer cell panel viability, ATPlite luminescence, 48 h; series mostly up to 57.5 µM
Procedure, shortened: as §1

[9] = tested on: Tov112D; test: as above; conditions: Gynecologic cancer cell panel viability, ATPlite luminescence, 48 h; series mostly up to 57.5 µM
Procedure, shortened: as §1

[10] = Drug repurposing screens with cells derived from glioblastoma tumor samples (AID 1345199); conditions: GBM patient neurospheres viability, ATP luminescence, 48 h; note: nearly all actives have a fitted effect of over 40% in size
Procedure, shortened: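 Primary testing used CD133+ neurospheres from four GBM patients, seven concentrations, 48 h exposure and ATP-based viability; confirmation added three slower-growing patient lines.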

[11] = at 45.9 µM (top of the series), tumour line B
[12] = at 45.9 µM (top of the series), tumour line D
[13] = at 46 µM (top of the series), tumour line A
[14] = at 21.2 µM (top of the series), tumour line B
[15] = at 21.2 µM (top of the series), tumour line D
[16] = at 21.3 µM (top of the series), tumour line A
% is set by controls: 0 for no effect and ±100 for the full control effect; potency is the fitted concentration of half-maximal effect.

N[C@@H](Cc1ccc(Oc2cc(I)c(O)c(I)c2)c(I)c1)C(=O)O
inactive: Potency [1] | Potency [2] | Potency [3] | Potency [4] | Potency [5] | Potency [6] | Potency [7] | Potency [8] | Potency [9] | activity, negative = cell killing [10, 11] -6.2% | activity, negative = cell killing [10, 12] -17.5% | activity, negative = cell killing [10, 13] -27.6%

NCC1(CC(=O)O)CCCCC1
inactive: Potency [1] | Potency [2] | Potency [3] | Potency [4] | Potency [5] | Potency [6] | Potency [7] | Potency [8] | Potency [9] | activity, negative = cell killing [10, 14] -18.9% | activity, negative = cell killing [10, 15] -10.4% | activity, negative = cell killing [10, 16] -25.7%

CC(C)(C)CC(C)(C)c1ccc(O)cc1
inactive: Potency [1] | Potency [2] | Potency [3] | Potency [4] | Potency [5] | Potency [6] | Potency [7] | Potency [8] | Potency [9] | activity, negative = cell killing [10, 12] -15%
active: Potency ([10]; tumour line B) 44700 nM | Potency ([10]; tumour line D) 63100 nM

CCN(CC)CCN1C(=O)CN=C(c2ccccc2F)c2cc(Cl)ccc21
inactive: Potency [1] | Potency [2] | Potency [3] | Potency [4] | Potency [5] | Potency [6] | Potency [7] | Potency [8] | Potency [9] | activity, negative = cell killing [10, 11] -20.2%
active: Potency ([10]; tumour line A) 14100 nM

Cc1ccc(-c2nc3ccc(C)cn3c2CC(=O)N(C)C)cc1
inactive: Potency [1] | Potency [2] | Potency [3] | Potency [4] | Potency [5] | Potency [6] | Potency [7] | Potency [8] | Potency [9] | activity, negative = cell killing [10, 11] -10.9% | activity, negative = cell killing [10, 12] 2.33% | activity, negative = cell killing [10, 13] -24.8%

NCC(CC(=O)O)c1ccc(Cl)cc1 (stereo unspecified)
inactive: activity change, negative = cytotoxicity [1] 4.42% [at 0.462 µM] | activity change, negative = cytotoxicity [2] 8.44% [at 0.462 µM] | activity change, negative = cytotoxicity [3] -3.58% [at 0.462 µM] | activity change, negative = cytotoxicity [4] -6.96% [at 0.462 µM] | activity change, negative = cytotoxicity [5] 19.2% [at 0.462 µM] | activity change, negative = cytotoxicity [6] 5.78% [at 0.462 µM] | activity change, negative = cytotoxicity [7] 1.02% [at 0.462 µM] | activity change, negative = cytotoxicity [8] 5.93% [at 0.462 µM] | activity change, negative = cytotoxicity [9] -1.06% [at 0.462 µM] | activity, negative = cell killing [10, 11] -0.559% | activity, negative = cell killing [10, 12] -15.2% | activity, negative = cell killing [10, 13] -26.1%

C[C@@H]1O[C@@H](O[C@H]2C[C@@H](O)[C@]3(CO)[C@H]4[C@H](O)C[C@]5(C)[C@@H](C6=CC(=O)OC6)CC[C@]5(O)[C@@H]4CC[C@]3(O)C2)[C@H](O)[C@H](O)[C@H]1O
active: Potency [1] 316 nM and 141 nM | Potency [2] 224 nM and 158 nM | Potency [3] 282 nM and 178 nM | Potency [4] 355 nM | Potency [5] 447 nM and 794 nM | Potency [6] 316 nM and 141 nM | Potency [7] 251 nM and 158 nM | Potency [8] 251 nM and 141 nM | Potency [9] 89.1 nM and 100 nM | Potency ([10]; tumour line A) 158 nM | Potency ([10]; tumour line B) 112 nM | Potency ([10]; tumour line D) 398 nM

FC(F)(F)c1cccc(C2=CCN(CCc3ccc4ccccc4c3)CC2)c1
inactive: Potency [1] | Potency [2] | Potency [3] | Potency [4] | Potency [5] | Potency [6] | Potency [8] | Potency [9]

CCN(CC)C(=O)N[C@@H]1C=C2c3cccc4[nH]cc(c34)C[C@@H]2N(C)C1
inactive: Potency [1] | Potency [2] | Potency [3] | Potency [4] | Potency [5] | Potency [6] | Potency [7] | Potency [8] | Potency [9] | activity, negative = cell killing [10, 11] -7.53% | activity, negative = cell killing [10, 12] -22.7%

Cc1cccc(C)c1NC(=O)CN1CCCC1=O
inactive: Potency [1] | Potency [2] | Potency [3] | Potency [4] | Potency [5] | Potency [6] | Potency [7] | Potency [8] | Potency [9] | activity, negative = cell killing [10, 11] -2.88% | activity, negative = cell killing [10, 12] -0.691% | activity, negative = cell killing [10, 13] -27.7%

CNCC(O)c1ccc(O)cc1 (stereo unspecified)
inactive: Potency [1] | Potency [2] | Potency [3] | Potency [4] | Potency [5] | Potency [6] | Potency [7] | Potency [8] | Potency [9] | activity, negative = cell killing [10, 14] 9.4% | activity, negative = cell killing [10, 15] 0.215% | activity, negative = cell killing [10, 16] -26.2%

O=P1(NCCCl)OCCCN1CCCl (stereo unspecified)
inactive: Potency [1] | Potency [2] | Potency [3] | Potency [4] | Potency [5] | Potency [6] | Potency [7] | Potency [8] | Potency [9] | activity, negative = cell killing [10, 14] -10.6% | activity, negative = cell killing [10, 15] -4.8% | activity, negative = cell killing [10, 16] -27.9%

CC1OC(C)OC(C)O1 (stereo unspecified)
inactive: Potency [1] | Potency [2] | Potency [3] | Potency [4] | Potency [5] | Potency [6] | Potency [7] | Potency [8] | Potency [9] | activity, negative = cell killing [10, 11] 0.183% and 0.957% | activity, negative = cell killing [10, 12] -11.1% and -5.15% | activity, negative = cell killing [10, 13] -20.8% and 1.27%

CN1CCN(C(=O)O[C@H]2c3nccnc3C(=O)N2c2ccc(Cl)cn2)CC1
inactive: Potency [1] | Potency [2] | Potency [3] | Potency [4] | Potency [5] | Potency [6] | Potency [7] | Potency [8] | Potency [9] | activity, negative = cell killing [10, 11] -4.94% | activity, negative = cell killing [10, 12] -12.7% | activity, negative = cell killing [10, 13] -22.2%

Oc1ccccc1-c1ccccc1
inactive: Potency [1] | Potency [2] | Potency [3] | Potency [4] | Potency [5] | Potency [6] | Potency [7] | Potency [8] | Potency [9] | activity, negative = cell killing [10, 11] -14.5% | activity, negative = cell killing [10, 12] -15.4% | activity, negative = cell killing [10, 13] -19.2%

OCCOc1ccccc1
inactive: Potency [1] | Potency [2] | Potency [3] | Potency [4] | Potency [5] | Potency [6] | Potency [7] | Potency [8] | Potency [9] | activity, negative = cell killing [10, 11] 3.03% and -11.2% | activity, negative = cell killing [10, 12] -21.5% and 1.35% | activity, negative = cell killing [10, 13] -19.1%

COc1ccc(C(=O)c2c(C)n(CCN3CCOCC3)c3ccccc23)cc1
inactive: Potency [1] | Potency [2] | Potency [3] | Potency [4] | Potency [5] | Potency [6] | Potency [8] | Potency [9] | activity, negative = cell killing [10, 11] -14.8% | activity, negative = cell killing [10, 12] -16%
